Most compounds without a hit are left out; they make up all but 7.9% or so of the library.
HCMV antiviral: qHTS Assay for inhibitors of the human cytomegalovirus (HCMV). activity change, negative = inhibition, % at 57.5 µM. AID 1259415, 2018. HFF cells, HCMV-luciferase reporter, 72 h; hits give low values. actives 4.5% (n = 410,000); in the data active = activity change below about -60%; inconclusive = no clear call, values can overlap the other calls; inactive = above about -39%
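Two compound doses tested in HFFs infected with HCMV-luciferase, MOI 1 PFU/cell, 72 h at 37C. Lysate luminescence read with OneGlo; data normalized against buffer-only and 10uM Salinomycin inhibitor controls.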
LASV entry inh: qHTS for Inhibitors of binding or entry into cells for Lassa Virus; Lassa virus pseudotype entry inhibition, cell reporter; Potency, µM (titrated, usually from 37.9 µM), most hits filed as inhibitors; actives 1.2% (n = 300,000); AID 540256, 2011; calls by dose curve; tested in HEK293 cells; note: nearly all actives have a fitted effect of over 50% in size
FMDV antiviral: High Throughput Screening for Foot and Mouth Disease Virus Antivirals; FMDV antiviral cell-based qHTS; Potency, µM (top dose mostly 57.9 µM), most hits filed as inhibitors; actives 1.2% (n = 410,000); AID 1159524, 2015; calls by dose curve; tested in HEK293T cells; note: read-out not given here; nearly all actives have a fitted effect of over 45% in size
MARV entry inh: qHTS for inhibitors of binding or entry into cells for Marburg Virus; Marburg virus pseudotyped entry inhibition, cell reporter; Potency, µM (top dose mostly 37.8 µM), most hits filed as inhibitors; actives 1.8% (n = 300,000); calls by dose curve; tested in HEK293 cells
HCV inhibitor: qHTS Assay for Inhibitors of Hepatitis C Virus (HCV); Huh7.5.1 HCVcc-Cre infection, luciferase reporter, 44 h; actives 3.4% (n = 340,000); Potency, µM (top dose mostly 41.8 µM), hits mostly inhibitors; active = well fitted inhibition curve with a large enough effect; inconclusive = small, poorly fitted or top-dose-only effect, or another doubt; inactive = no such curve, though single readings can be large or run the other way
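Luciferase read-out (15 sec integration) after a 15 min room-temperature substrate step quantifies HCVcc-Cre infection. Cells, 1,000 per well, had compound added 4 h post-plating, then virus at ~0.5 moi, and were cultured 44 h.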
Numbers stand for hits; 0 = inactive; ? = inconclusive; - = no result given; ! = not confirmed by another sample.

SMILES	HCMV antiviral	LASV entry inh	FMDV antiviral	MARV entry inh	HCV inhibitor
CCOc1ccc(-n2c(C)nc3cc(C(=O)NCC4CCCO4)ccc32)cc1 (stereo unspecified)	0	5.01µM	0	?	0
C#C[C@]1(O)CC[C@H]2[C@@H]3CCc4cc(OC5CCCC5)ccc4[C@H]3CC[C@@]21C	0	-	0	-	0.63µM
COc1ccc(C2C(C(=O)Nc3cccnc3)=C(C)Nc3nc(SCc4ccccc4)nn32)cc1 (stereo unspecified)	0	0	0	0	-
COc1ccc2c(c1)CCC(=O)C(C)CCO2 (stereo unspecified)	0	-	-	-	-
CN(CC(=O)Nc1cccc(F)c1)CC(=O)Nc1ccc(Cl)cc1[N+](=O)[O-]	0	?	0	0	0
Cc1ccc(S(=O)(=O)N(C)C)cc1NC(=O)C(C)N(C)CCOc1ccc(Cl)cc1 (stereo unspecified)	-78.5	?	?	?	10µM
CCOc1cc(/C=N/NC(=O)c2ccc(CN3CCOCC3)cc2)ccc1OC	0	0	?	?	?
COc1cc(OC)c2c(-c3cccc(-c4ccc(O)cc4)c3)cc(=O)oc2c1	0	-	?	-	?
CC(=O)Nc1ccc(NC(=O)c2cnn(-c3ccccc3)c2C2CCN(C(=O)OC(C)(C)C)CC2)cc1	0	0	0	0	-
CC1(C(=O)Nc2ccc3[nH]ncc3c2)CCN1C(=O)C1(c2ccccc2)CC1 (stereo unspecified)	-98.0	-	0	-	-
COc1ccc(NC(=O)c2cc(S(=O)(=O)N3CCCC3)c[nH]2)cc1	0	-	0	-	0
COc1ccc(Cl)cc1NC(=O)CN(c1cccc(C)c1C)S(=O)(=O)c1ccccc1	-62	0	0	0	-
CC(C)(C)OC(=O)NCc1ccc(CNC(=O)c2nc[nH]c2C(=O)N2CCN(c3ccccc3)CC2)cc1	0	-	20µM	-	?
Cc1ccc(C)c(NC(=O)CCC(=O)N/N=C/c2ccc[nH]2)c1	-91	18µM	0	?	3.5µM
COC(=O)c1cc2sccc2n1Cc1nc(-c2cccc(Cl)c2)oc1C	-65!	-	?	0	0
CCOC(=O)c1c(N)sc2c(NC(C)=O)cccc12	0	0	0	0	18µM
Cc1cccc(-n2c(C)nc3cc(C(=O)NCC4CCCO4)ccc32)c1 (stereo unspecified)	-64.3	-	0	-	0
Cc1ccc2c(CN3CCCCC3)cc(=O)oc2c1	-77	0	0	0	0
COc1ccc(-c2nc(C(N)=O)c3[nH]c(=O)n(-c4cccc(Cl)c4)c3n2)cc1OC	0	?	?	?	?
COc1ccc(NC(=O)CN(c2ccccc2)S(=O)(=O)c2ccccc2)c(OC)c1	0	-	0	-	?
CCn1c(/C=C/N(C(C)=O)c2ccccc2)[n+](CC)c2ccc(Cl)cc21	0	0	0	0	0
Cc1ccc(CNC(=O)c2cnn(-c3cccc(C)c3)c2C2CCN(C(=O)OC(C)(C)C)CC2)cc1	0	?	?	-	-
C#CCCCON=C1C[C@@H](O)[C@H](O)[C@H]2[C@@H]3C(=O)N(c4ccc(F)cc4F)C(=O)[C@@H]3CC[C@@H]12	-	-	-	0	-
CC(C)(C)C(=O)c1cn(CC(=O)O)c2ccccc12	0	?	0	0	10µM
Cc1c(Cl)ccc2sc(N3CCN(C(=O)CS(=O)(=O)c4ccccc4)CC3)nc12	0	0	?	-	-
SMILES	HCMV antiviral	LASV entry inh	FMDV antiviral	MARV entry inh	HCV inhibitor
COc1cc2c(cc1OC)C(C)N(C(=O)c1sccc1C)CC2 (stereo unspecified)	?	-	0	-	0
CCCOc1ccc(C(F)(F)F)cc1NC(=O)CCc1c(C)noc1C	0	-	0	-	7.1µM
Cc1ccc(-c2noc(CSc3nnc(Cc4ccccc4)n3-c3ccc(Cl)cc3)n2)cc1	0	1.6µM	0	?	?
O=C(CCl)N1CCN(S(=O)(=O)c2ccc3ccccc3c2)CC1	-97.9	?	25.1µM	?	?
Cc1cc(CNC(=O)CCN2Cc3cc(Cl)ccc3OC(C)C2)nn1C (stereo unspecified)	-	-	0	-	-
COc1ccc(NC(=O)C(=O)NCCCn2ccnc2)cc1	-60.5	?	0	0	0
O=C(Nc1ccc(Cc2ccncc2)cc1)C1CCC(N2C(=O)C3CC=CCC3C2=O)CC1 (stereo unspecified)	?	0	-	0	?
CCCSc1nc(-n2ncc(C#N)c2N)c2c3c(sc2n1)CCC(C)C3 (stereo unspecified)	0	0	0	?	14.1µM
COc1cccc(N/N=C/c2cccc(Br)c2O)c1	0	0	0	11µM	?
CCOC(=O)c1ccc(NC(=O)c2nc(S(=O)(=O)Cc3ccccc3)ncc2Cl)cc1	-99	?	35µM	11µM	10µM
O=C(C#Cc1ccccc1)c1ccco1	-99	11µM	8.9µM	?	?
Cc1ccccc1NC(=O)CSc1nc2ccc(NC(=O)c3ccccc3)cc2s1	0	0	0	0	-
COCCOc1ccc(C(F)(F)F)cc1NC(=O)c1ccccc1	0	?	0	0	0
CSc1ccc(CCNc2ncnc3onc(C)c23)cc1	-65.2	?	0	-	-
Cc1cc(C)c2c(=O)cc(CSCC(=O)Nc3ccccc3Cl)[nH]c2c1	0	0	0	-	-
Cc1cc(N2CCN(C)CC2)nc2ccc(NC(=S)N3CCN(c4ccc(F)cc4)CC3)cc12	0	-	0	-	10µM
Cc1noc(C)c1CC(=O)N1CCOc2c(cc(-c3nc4ccccc4s3)cc2OC2CCOC2)C1 (stereo unspecified)	-	-	0	-	-
Cc1nc2ccccc2n1C(c1cccnc1)c1nc2ccccc2[nH]1 (stereo unspecified)	-79	-	0	-	-
COc1ccc(NC(=O)Cn2ccn(-c3ccc(C)c(C)c3)c(=O)c2=O)cc1Cl	?	0	0	-	-
CCc1ccc(NC(=O)c2ccc3c(c2)C(=O)N(CCOC)C3Nc2ccc(CC)cc2)cc1 (stereo unspecified)	-90	0	0	0	0
COc1ccc(OC)c(CNC(=O)CCCn2ccc3cc(S(=O)(=O)N4CCCC4)ccc32)c1	0	0	?	-	10µM
O=C(COc1ccccc1)Nc1ccc(S(=O)(=O)Nc2ccccn2)cc1	0	0	0	0	0
CCOCCCNC(=O)C(NC(=O)c1ccc(NC(C)=O)cc1)c1ccc(Cl)cc1 (stereo unspecified)	-62.9	0	0	0	0
C=CCn1c(-c2ccccc2)c[nH]c1=S	0	0	0	0	0
CCc1ccccc1NC(=O)c1cc([N+](=O)[O-])ccc1N1CCOCC1	0	0	0	0	0
Cc1nc([N+](=O)[O-])c(Br)n1CC(=O)c1ccc(Br)cc1	0	0	13µM	?	?
C=C(C)C1CC=C(CN2CCN(Cc3ccccc3)CC2)CC1 (stereo unspecified)	0	-	0	-	0
O=C(NCC1(N2CCOCC2)CCCC1)c1cnn(-c2nccc(-c3cccs3)n2)c1C1CC1	-	-	0	-	-
Cc1ccc(CNC(=O)c2oc3ccc(S(=O)(=O)N4CCCC(C)C4)cc3c2C)cc1 (stereo unspecified)	0	?	?	?	-
CCOc1ccc(C(=O)N2CCN(Cc3ccccc3)CC2)cc1	0	0	-	0	0

High-throughput results deposited in PubChem BioAssay by National Center for Advancing Translational Sciences (NCATS).
